Common to all, as to assay: DAPPL (digital affinity profiling via proximity ligation, sequencing); 10 mM Tris-HCl pH 7.5, 50 mM NaCl, 1 mM DTT, 4% glycerol, room temperature, 30 min; GST-TFs on glutathione beads, 16-mer random dsDNA library, 0.1% formaldehyde crosslink after washing; high values mean tight binding
In one assay the target is T1, FEV (Homo sapiens, UniProt Q99581 1-238).
T1 sequence: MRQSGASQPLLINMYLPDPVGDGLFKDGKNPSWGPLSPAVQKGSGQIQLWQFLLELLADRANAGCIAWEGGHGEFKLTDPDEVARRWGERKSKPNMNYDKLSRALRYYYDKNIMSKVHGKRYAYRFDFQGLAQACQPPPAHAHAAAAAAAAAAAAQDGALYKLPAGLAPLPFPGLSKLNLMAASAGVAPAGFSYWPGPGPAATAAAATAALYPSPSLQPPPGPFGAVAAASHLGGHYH
As to conditions: protein: recombinant; tags: N-terminal GST; dsDNA, one strand shown. An outline of the steps:
(§1)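 Binding signal is each hexamer's read frequency for a factor divided by its frequency in the tag-only sample. The factors were GST-fused human transcription factors from yeast, captured on glutathione beads, DNA-barcoded and pooled with that sample. Pools were incubated with 200 nmole of a random double-stranded 16-mer DNA library in Tris/NaCl/DTT/glycerol buffer at room temperature for 30 min, then washed, crosslinked with 0.1% formaldehyde, proximity-ligated with BsaI/T4 ligase (1 h, 37 °C), PCR-amplified and sequenced on an Illumina NextSeq500.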

For a further assay, the target named is ETV5 (Homo sapiens, UniProt P41161 1-510). The following applies: protein: recombinant; tags: N-terminal GST; dsDNA, one strand shown. In a few lines:
as §1

The target of the next assay is HSF1 (Homo sapiens, UniProt Q00613 1-529). The following applies: protein: recombinant; tags: N-terminal GST; chain copies: 3; dsDNA, one strand shown. In a few lines:
as §1

In the next assay the target is T2, SPIC (Homo sapiens, UniProt Q8N5J4 1-248).
T2 sequence: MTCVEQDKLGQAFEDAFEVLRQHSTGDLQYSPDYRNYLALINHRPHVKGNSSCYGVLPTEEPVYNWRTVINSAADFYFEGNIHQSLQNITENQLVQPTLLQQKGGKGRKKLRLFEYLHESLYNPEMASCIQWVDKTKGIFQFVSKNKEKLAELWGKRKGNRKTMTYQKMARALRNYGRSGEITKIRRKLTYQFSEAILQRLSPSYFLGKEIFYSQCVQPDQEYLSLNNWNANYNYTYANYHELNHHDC
The following applies: protein: recombinant; tags: N-terminal GST; dsDNA, one strand shown. In a few lines:
as §1

The target in the next assay is ELF4 (Homo sapiens, UniProt Q99607 1-663). As to conditions: protein: recombinant; tags: N-terminal GST; dsDNA, one strand shown. An outline of the steps:
as §1

The next assay deals with T3, ELK4 (Homo sapiens, UniProt P28324-2 1-405).
T3 sequence: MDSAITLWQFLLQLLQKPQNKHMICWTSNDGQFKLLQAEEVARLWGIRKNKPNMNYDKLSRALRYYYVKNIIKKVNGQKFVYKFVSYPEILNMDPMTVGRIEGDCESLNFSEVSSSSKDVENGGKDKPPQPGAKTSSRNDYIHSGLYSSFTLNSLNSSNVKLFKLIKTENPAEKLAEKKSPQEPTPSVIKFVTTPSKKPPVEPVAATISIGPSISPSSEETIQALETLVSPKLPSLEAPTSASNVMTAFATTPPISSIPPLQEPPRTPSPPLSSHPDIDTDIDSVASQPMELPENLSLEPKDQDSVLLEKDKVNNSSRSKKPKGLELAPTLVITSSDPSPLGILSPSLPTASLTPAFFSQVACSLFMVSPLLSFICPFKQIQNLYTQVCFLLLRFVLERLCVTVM
The following applies: protein: recombinant; tags: N-terminal GST; dsDNA, one strand shown. In a few lines:
as §1

In the next assay the target is T4, ELF3 (Homo sapiens, UniProt P78545 1-371).
T4 sequence: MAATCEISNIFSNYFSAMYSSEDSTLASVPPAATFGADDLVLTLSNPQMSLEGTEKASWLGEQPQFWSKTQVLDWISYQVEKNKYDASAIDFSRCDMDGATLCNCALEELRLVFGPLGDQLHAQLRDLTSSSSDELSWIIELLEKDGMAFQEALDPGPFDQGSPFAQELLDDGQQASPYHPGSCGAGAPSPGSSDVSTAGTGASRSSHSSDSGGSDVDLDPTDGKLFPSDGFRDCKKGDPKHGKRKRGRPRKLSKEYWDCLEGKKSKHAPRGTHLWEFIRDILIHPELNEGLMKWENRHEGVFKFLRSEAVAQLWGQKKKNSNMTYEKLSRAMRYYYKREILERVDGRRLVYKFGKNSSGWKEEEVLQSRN
The following applies: protein: recombinant; tags: N-terminal GST; dsDNA, one strand shown. An outline of the steps: as §1

A further assay addresses ETV1 (Homo sapiens, UniProt P50549 1-477). The following applies: protein: recombinant; tags: N-terminal GST; dsDNA, one strand shown. In a few lines: as §1
The target in a further assay is CRX (Homo sapiens, UniProt O43186 1-299). The following applies: protein: recombinant; tags: N-terminal GST; dsDNA, one strand shown. In a few lines: as §1
Chain of CRX (O43186 whole entry): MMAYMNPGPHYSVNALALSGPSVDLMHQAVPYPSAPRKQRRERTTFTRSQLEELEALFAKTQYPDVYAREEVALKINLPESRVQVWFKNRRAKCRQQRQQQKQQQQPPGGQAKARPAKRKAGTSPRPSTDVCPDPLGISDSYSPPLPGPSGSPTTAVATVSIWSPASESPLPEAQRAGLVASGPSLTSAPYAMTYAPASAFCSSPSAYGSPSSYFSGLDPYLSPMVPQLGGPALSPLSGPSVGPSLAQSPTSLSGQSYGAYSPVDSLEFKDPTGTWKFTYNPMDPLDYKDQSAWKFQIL

Chain of ETV1 (P50549 whole entry): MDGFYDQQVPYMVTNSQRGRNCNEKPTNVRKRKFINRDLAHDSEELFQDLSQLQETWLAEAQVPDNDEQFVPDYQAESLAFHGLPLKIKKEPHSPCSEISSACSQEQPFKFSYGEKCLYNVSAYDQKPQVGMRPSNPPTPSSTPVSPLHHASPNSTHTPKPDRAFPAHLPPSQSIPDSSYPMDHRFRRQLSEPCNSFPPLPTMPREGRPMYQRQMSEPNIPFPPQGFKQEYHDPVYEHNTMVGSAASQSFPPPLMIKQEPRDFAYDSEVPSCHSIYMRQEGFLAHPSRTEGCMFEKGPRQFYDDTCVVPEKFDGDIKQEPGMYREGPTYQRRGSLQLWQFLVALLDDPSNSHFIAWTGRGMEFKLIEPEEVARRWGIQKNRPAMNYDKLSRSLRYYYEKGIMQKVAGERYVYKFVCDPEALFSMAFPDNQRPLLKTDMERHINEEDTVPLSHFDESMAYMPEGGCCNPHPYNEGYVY
Chain of ETV5 (P41161 whole entry): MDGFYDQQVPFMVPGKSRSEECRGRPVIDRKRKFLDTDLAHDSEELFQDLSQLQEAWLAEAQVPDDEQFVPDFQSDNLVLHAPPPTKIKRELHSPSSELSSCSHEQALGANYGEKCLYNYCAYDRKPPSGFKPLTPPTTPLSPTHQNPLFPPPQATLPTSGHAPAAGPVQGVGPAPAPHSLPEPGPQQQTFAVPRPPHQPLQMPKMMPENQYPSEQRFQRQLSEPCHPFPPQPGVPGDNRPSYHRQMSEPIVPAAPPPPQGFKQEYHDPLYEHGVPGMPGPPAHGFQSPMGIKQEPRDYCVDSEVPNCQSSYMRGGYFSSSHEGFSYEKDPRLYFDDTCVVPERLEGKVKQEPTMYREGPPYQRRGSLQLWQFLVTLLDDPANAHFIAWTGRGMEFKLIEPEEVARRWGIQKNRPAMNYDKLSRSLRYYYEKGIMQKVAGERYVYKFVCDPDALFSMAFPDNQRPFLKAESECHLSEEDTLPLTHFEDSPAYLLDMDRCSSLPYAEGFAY
Chain of ELF4 (Q99607 whole entry): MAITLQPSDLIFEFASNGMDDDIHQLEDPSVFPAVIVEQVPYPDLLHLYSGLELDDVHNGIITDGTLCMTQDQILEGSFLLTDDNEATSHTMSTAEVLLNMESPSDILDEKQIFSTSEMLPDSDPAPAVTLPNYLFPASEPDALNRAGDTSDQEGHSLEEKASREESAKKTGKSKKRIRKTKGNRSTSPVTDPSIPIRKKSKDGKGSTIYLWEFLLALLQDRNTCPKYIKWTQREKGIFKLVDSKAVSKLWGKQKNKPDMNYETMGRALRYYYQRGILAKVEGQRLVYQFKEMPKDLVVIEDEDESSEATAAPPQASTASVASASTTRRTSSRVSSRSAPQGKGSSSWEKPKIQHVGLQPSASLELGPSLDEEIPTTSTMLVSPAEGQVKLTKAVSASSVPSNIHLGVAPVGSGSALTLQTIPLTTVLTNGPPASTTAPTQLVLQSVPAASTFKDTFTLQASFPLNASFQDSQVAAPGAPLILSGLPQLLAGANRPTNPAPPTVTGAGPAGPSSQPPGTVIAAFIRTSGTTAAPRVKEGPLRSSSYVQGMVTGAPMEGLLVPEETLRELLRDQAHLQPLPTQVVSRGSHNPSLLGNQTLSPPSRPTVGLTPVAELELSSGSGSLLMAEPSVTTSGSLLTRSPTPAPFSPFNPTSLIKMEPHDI
Chain of HSF1 (Q00613 whole entry): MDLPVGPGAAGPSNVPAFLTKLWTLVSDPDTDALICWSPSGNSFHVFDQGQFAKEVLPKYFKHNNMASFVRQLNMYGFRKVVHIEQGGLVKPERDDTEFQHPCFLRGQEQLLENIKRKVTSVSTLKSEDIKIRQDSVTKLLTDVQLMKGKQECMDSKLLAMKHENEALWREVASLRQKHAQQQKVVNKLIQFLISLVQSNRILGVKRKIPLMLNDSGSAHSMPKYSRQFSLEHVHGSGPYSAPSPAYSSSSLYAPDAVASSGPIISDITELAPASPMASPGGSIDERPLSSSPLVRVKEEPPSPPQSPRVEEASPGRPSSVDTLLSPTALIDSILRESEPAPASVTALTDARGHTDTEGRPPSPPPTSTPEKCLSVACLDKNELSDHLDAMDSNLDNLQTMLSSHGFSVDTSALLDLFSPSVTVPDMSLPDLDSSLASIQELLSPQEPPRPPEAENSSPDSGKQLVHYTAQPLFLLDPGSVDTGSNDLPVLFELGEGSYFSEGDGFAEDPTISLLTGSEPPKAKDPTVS

With TGCGCA, the binding signal in the assay with FEV is 1.14 fold enrichment (6-mer frequency, TF over GST control); with ETV5, 1.12 fold enrichment (6-mer frequency, TF over GST control); with HSF1 it was 1.07 fold enrichment (6-mer frequency, TF over GST control); with SPIC it was 1.15 fold enrichment (6-mer frequency, TF over GST control); with ELF4, 1.09 fold enrichment (6-mer frequency, TF over GST control); with ELK4 it was 1.12 fold enrichment (6-mer frequency, TF over GST control). For the same sequence, the binding signal with ELF3 was 1.06 fold enrichment (6-mer frequency, TF over GST control); in the assay with ETV1, 1.07 fold enrichment (6-mer frequency, TF over GST control).
For the sequence CGATCA, the binding signal with FEV was 1.04 fold enrichment (6-mer frequency, TF over GST control); in the assay with ETV5, 1.03 fold enrichment (6-mer frequency, TF over GST control); in the assay with HSF1 it was 1.22 fold enrichment (6-mer frequency, TF over GST control); with SPIC, 1.06 fold enrichment (6-mer frequency, TF over GST control); with ELF4 it was 1.06 fold enrichment (6-mer frequency, TF over GST control); in the assay with ELK4, 1.07 fold enrichment (6-mer frequency, TF over GST control). Also, the binding signal with ELF3 was 1.07 fold enrichment (6-mer frequency, TF over GST control); with CRX, 1.16 fold enrichment (6-mer frequency, TF over GST control); with ETV1, 1.04 fold enrichment (6-mer frequency, TF over GST control).
As to GTGCTA, the binding signal was 1.11 fold enrichment (6-mer frequency, TF over GST control) with FEV; 1.16 fold enrichment (6-mer frequency, TF over GST control) in the assay with ETV5; 1.07 fold enrichment (6-mer frequency, TF over GST control) with HSF1; 1.17 fold enrichment (6-mer frequency, TF over GST control) in the assay with SPIC; 1.07 fold enrichment (6-mer frequency, TF over GST control) in the assay with ELF4; 1.08 fold enrichment (6-mer frequency, TF over GST control) with ELK4. Besides, the binding signal with ELF3 is 1.12 fold enrichment (6-mer frequency, TF over GST control); in the assay with ETV1 it was 1.1 fold enrichment (6-mer frequency, TF over GST control).
With TAGCAT, the binding signal was 1.13 fold enrichment (6-mer frequency, TF over GST control) in the assay with FEV; 1.09 fold enrichment (6-mer frequency, TF over GST control) with ETV5; 1.38 fold enrichment (6-mer frequency, TF over GST control) in the assay with HSF1; 1.07 fold enrichment (6-mer frequency, TF over GST control) with SPIC; 1.16 fold enrichment (6-mer frequency, TF over GST control) in the assay with ELF4; 1.16 fold enrichment (6-mer frequency, TF over GST control) in the assay with ELK4. Further, the binding signal with ELF3 is 1.15 fold enrichment (6-mer frequency, TF over GST control); with CRX, 1.42 fold enrichment (6-mer frequency, TF over GST control); in the assay with ETV1 it was 1.17 fold enrichment (6-mer frequency, TF over GST control).
For the sequence GGGCTT, the binding signal in the assay with FEV was 1.24 fold enrichment (6-mer frequency, TF over GST control); with ETV5, 1.18 fold enrichment (6-mer frequency, TF over GST control); in the assay with HSF1, 1.46 fold enrichment (6-mer frequency, TF over GST control); with SPIC, 1.11 fold enrichment (6-mer frequency, TF over GST control); in the assay with ELF4 it was 1.08 fold enrichment (6-mer frequency, TF over GST control); with ELK4 it was 1.22 fold enrichment (6-mer frequency, TF over GST control). Further, the binding signal with ELF3 is 1.17 fold enrichment (6-mer frequency, TF over GST control); with CRX, 1.77 fold enrichment (6-mer frequency, TF over GST control); with ETV1, 1.29 fold enrichment (6-mer frequency, TF over GST control).
Take TGATCG: the binding signal in the assay with FEV was 1.01 fold enrichment (6-mer frequency, TF over GST control); with ETV5, 1.03 fold enrichment (6-mer frequency, TF over GST control); with HSF1 it was 1.18 fold enrichment (6-mer frequency, TF over GST control); with SPIC, 1.11 fold enrichment (6-mer frequency, TF over GST control); with ELF4 it was 1.05 fold enrichment (6-mer frequency, TF over GST control); with ELK4, 1.13 fold enrichment (6-mer frequency, TF over GST control). Further, the binding signal in the assay with CRX is 1.21 fold enrichment (6-mer frequency, TF over GST control); in the assay with ETV1, 1.09 fold enrichment (6-mer frequency, TF over GST control).
As for CCTCGT, the binding signal in the assay with FEV is 1.18 fold enrichment (6-mer frequency, TF over GST control); with ETV5, 1.19 fold enrichment (6-mer frequency, TF over GST control); with HSF1, 1.08 fold enrichment (6-mer frequency, TF over GST control); in the assay with SPIC, 1.25 fold enrichment (6-mer frequency, TF over GST control); in the assay with ELF4, 1.25 fold enrichment (6-mer frequency, TF over GST control); with ELK4, 1.29 fold enrichment (6-mer frequency, TF over GST control). Further, the binding signal with ELF3 is 1.24 fold enrichment (6-mer frequency, TF over GST control); with ETV1, 1.39 fold enrichment (6-mer frequency, TF over GST control).
With ATAAAG, the binding signal was 1.04 fold enrichment (6-mer frequency, TF over GST control) with FEV; 1.03 fold enrichment (6-mer frequency, TF over GST control) with ETV5; 1.27 fold enrichment (6-mer frequency, TF over GST control) in the assay with HSF1; 1.09 fold enrichment (6-mer frequency, TF over GST control) in the assay with SPIC; 1.08 fold enrichment (6-mer frequency, TF over GST control) with ELF4; 1.16 fold enrichment (6-mer frequency, TF over GST control) in the assay with ELK4. Further, the binding signal in the assay with ELF3 is 1.02 fold enrichment (6-mer frequency, TF over GST control); with CRX, 1.53 fold enrichment (6-mer frequency, TF over GST control); with ETV1, 1.04 fold enrichment (6-mer frequency, TF over GST control).
